Reference: PubChem BioAssay
Several values for one entry are separate records, joined by “and”; a condition that tells them apart may be missing. Identical values can stand only once. Activity calls are given as the source filed them.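 The calls were made as follows, unless noted: active = thallium flux through the channel raised or lowered by more than 3 SD from vehicle-only wells, actives on both sides; inactive = the rest.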 Non-standard residues stand in square brackets, D forms with d. Residues, ends and D or L forms follow the SMILES beside them. pGlu = O=C1CC[C@@H](C(=O)O)N1; Thz = O=C(O)[C@@H]1CSCN1

Experiments:
[1] = liver-stage malaria parasite growth inhibition, primary screen, cell-based, HepG2, luciferase luminescence, HepG2 viability (AID 624349; in the data active = parasite load remaining mostly below about 12%, no sharp cut-off; inactive = mostly above about 10%;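 also: 100% = mean of DMSO negative control wells on the same plate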); conditions: P. berghei liver stage in HepG2, luciferase luminescence, concentration not given here; parasite load remaining: stronger effect = lower value; viability: measured here: HepG2 viability without parasites
[2] = Cy5 fluorescence interference with SSB-bound oligo, artefact control for HCV NS3 helicase inhibitor project, biochemical, NIH Clinical Collection, E. coli SSB (AID 743268; call rule not given here)
[3] = test system: Hepatitis C virus NS3 helicase; test: HCV NS3 helicase inhibitors, primary screen, biochemical, fluorescence polarization, NIH Clinical Collection (AID 743270; call rule not given here); conditions: NS3 helicase binding to Cy5-dT15 DNA, stronger effect = higher value, concentration not given here
[4] = molecular target: Single-stranded DNA-binding protein (Escherichia coli (strain K12)) (UniProt P0AGE0); test: E. coli SSB displacement from DNA, counter-screen for HCV NS3 helicase inhibitor project, biochemical, fluorescence polarization, NIH Clinical Collection (AID 743271; in the data active = inhibition above about 28%); conditions: stronger effect = higher value, concentration not given here
[5] = fluorescence interference in NS3h assay format, artefact control for HCV NS3 helicase inhibitor project, biochemical, NIH Clinical Collection (AID 743272; call rule not given here;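 also: HCV NS3 helicase with a Cy5 labelled single stranded DNA probe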); conditions: fluorescence interference counterscreen, stronger effect = lower value
[6] = modulation of C. elegans fzo-1 (AID 1259413; call rule not given here;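 also: fzo-1 mutant C. elegans worms in liquid wells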); conditions: C. elegans fzo-1 modulator screen, mean read-out; stronger effect = higher value
[7] = sensitizers of A549 cells to miR-34 induction, primary screen, imaging, A549 dox-inducible miR-34, nuclei and caspase counts (AID 1347080;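 active = compounds whose cell count with miR-34 switched on is under 0.7 times the count with it off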); conditions: A549 miR-34 inducible, Hoechst nuclei count, 48 h
F380Y = test: modulators of BK channel variants, profiling panel, selectivity assay, cell-based, U2OS BacMam, thallium flux, beta subunits (AID 1259406); conditions: at 30 µM;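 also: initial slope of Thallos dye fluorescence rise after thallium is added; log ratio against the mean of 0.3% DMSO vehicle wells on the same plate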
F380Y/beta1 = test: as above; conditions: at 30 µM
F380Y/beta2Delta = test: as above; conditions: at 30 µM
F380Y/beta4 = test: as above; conditions: at 30 µM
[8] = molecular target: Calcium-activated potassium channel subunit alpha-1 (Homo sapiens) + Leucine-rich repeat-containing protein 26 (Homo sapiens) (UniProt Q12791+Q2I0M4); test: as above; conditions: F380Y/Slo1WT/gamma1, at 30 µM
Calcium-activated potassium channel subunit alpha-1 (Homo sapiens) + Leucine-rich repeat-containing protein 26 (Homo sapiens), sequence (Q2I0M4 whole entry, looked up, one chain of several): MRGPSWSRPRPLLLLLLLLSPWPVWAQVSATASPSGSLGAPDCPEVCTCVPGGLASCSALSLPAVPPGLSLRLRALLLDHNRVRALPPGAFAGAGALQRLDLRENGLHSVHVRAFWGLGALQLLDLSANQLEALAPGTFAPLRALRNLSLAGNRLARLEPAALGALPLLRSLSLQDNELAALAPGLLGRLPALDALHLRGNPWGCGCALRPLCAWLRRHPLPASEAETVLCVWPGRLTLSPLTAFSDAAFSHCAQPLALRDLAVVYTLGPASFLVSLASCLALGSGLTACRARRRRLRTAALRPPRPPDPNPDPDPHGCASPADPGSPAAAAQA

R275C = test: as above; conditions: at 30 µM
R275C/beta1 = test: as above; conditions: at 30 µM
R275C/beta2Delta = test: as above; conditions: at 30 µM
R275C/beta4 = test: as above; conditions: at 30 µM
R275C/Slo1WT/beta2 = test: as above; conditions: at 30 µM
[9] = differential killing of epithelial or mesenchymal cells, primary screen, imaging, PC-3E GFP, TEM4-18 mCherry, co-culture (AID 1345086;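 active = compounds killing one labelled cell type while sparing the other, by normalised counts and ratio limits, not self-fluorescent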;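 as to all read-outs here: cells exposed to compound for 72 h before imaging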;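 as to red/green cell ratio (normalised): normalised mesenchymal count divided by normalised epithelial count so high means epithelial killing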); conditions: imaging cell counts, at 1 µM; for red/green cell ratio (normalised): actives lie on both sides, counts scaled to control wells, 1 = unselective
[10] = survival rescue of mitochondrial mutant cells in low glucose, primary screen, MELAS cybrids, Rieske KO mouse fibroblasts, CellTiter-Glo (AID 1508586;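 active = mean z-score across replicates of 1.96 or higher in either the MELAS or the Rieske mutant cell line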;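 also: z relative to plate mean and SD of compound and empty wells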)
[11] = stronger effect = lower value, cell number ratio, induced over uninduced
[12] = measured here: relative caspase fold change +Dox/-Dox
[13] = measured here: total cells with miR-34 induction, stronger effect = lower value
[14] = measured here: total cells without miR-34 induction
[15] = measured here: epithelial PC-3E GFP cell survival
[16] = measured here: mesenchymal TEM4-18 mCherry cell survival
[17] = MELAS cybrid survival, CellTiter-Glo 48 h, stronger effect = higher value
[18] = Rieske KO mouse fibroblast survival, CellTiter-Glo 72 h

CCCCN1CCCC1CNC(=O)c1cc(C#N)c2ccccc2c1OC (stereo not given)
inactive: parasite load remaining [1] 35.8% | fluorescence ratio [2] 0.93 | inhibition [3] -0.22% | inhibition [4] 2.76% | fluorescence ratio [5] 0.91 | mean signal [6] 308 | fold change [7, 11] 0.818 and 0.935 | log fold change Tl+ flux [8] -0.0355 | log fold change Tl+ flux (R275C) -0.0841 | log fold change Tl+ flux (R275C/beta1) -0.0222 | log fold change Tl+ flux (R275C/beta2Delta) -0.085 | log fold change Tl+ flux (R275C/beta4) -0.0283 | log fold change Tl+ flux (R275C/Slo1WT/beta2) -0.00509
66.3%: viability [1]
0.846 and 1.44: fold change [7, 12]
10400 and 9080: cell count [7, 14]
active: log fold change Tl+ flux (F380Y) -0.12 | log fold change Tl+ flux (F380Y/beta1) -0.109 | log fold change Tl+ flux (F380Y/beta2Delta) -0.243 | log fold change Tl+ flux (F380Y/beta4) -0.221
8480 and 8490: cell count [7, 13]

CC(Cc1ccc(O)c(O)c1)(NN)C(=O)O (stereo not given)
1.3: normalised cell number [9, 16]
inactive: parasite load remaining [1] 41.4% and 31.2% | fluorescence ratio [2] 1.04 | inhibition [3] -2.27% | inhibition [4] -0.48% | fluorescence ratio [5] 1.05 | mean signal [6] 254 | red/green cell ratio (normalised) [9] 1.18 | fold change [7, 11] 0.911 and 0.909 | log fold change Tl+ flux (F380Y) -0.0414 | log fold change Tl+ flux (F380Y/beta1) 0.04 | log fold change Tl+ flux (F380Y/beta2Delta) 0.0399 | log fold change Tl+ flux (F380Y/beta4) 0.0475 | log fold change Tl+ flux [8] 0.00594 | log fold change Tl+ flux (R275C/beta1) 0.024 | log fold change Tl+ flux (R275C/beta2Delta) 0.0162 | log fold change Tl+ flux (R275C/beta4) -0.024 | log fold change Tl+ flux (R275C/Slo1WT/beta2) -0.00513
9190 and 11400: cell count [7, 13]
2.2 and 3.05: fold change [7, 12]
97.1% and 84.8%: viability [1]
active: log fold change Tl+ flux (R275C) 0.0956
10100 and 12600: cell count [7, 14]
1.1: normalised cell number [9, 15]

C[C@H]1O[C@H](O[C@H]2[C@H](O)[C@@H](O)[C@@H](O[C@H]3[C@H](O)[C@@H](O)C(O)O[C@@H]3CO)O[C@@H]2CO)[C@H](O)[C@@H](O)[C@@H]1N[C@H]1C=C(CO)[C@@H](O)[C@H](O)[C@H]1O (stereo not given in full)
12200: cell count [7, 14]
4.27: fold change [7, 12]
1: normalised cell number [9, 16]
inactive: parasite load remaining [1] 61.3% and 108% | fluorescence ratio [2] 1.08 | inhibition [3] 4.36% | inhibition [4] 0.67% | fluorescence ratio [5] 1.03 | mean signal [6] 228 | red/green cell ratio (normalised) [9] 0.91 | fold change [7, 11] 0.866 | log fold change Tl+ flux (F380Y) -0.0255 | log fold change Tl+ flux (F380Y/beta1) 0.0224 | log fold change Tl+ flux (F380Y/beta2Delta) 0.0097 | log fold change Tl+ flux (F380Y/beta4) 0.039 | log fold change Tl+ flux [8] 0.00221 | log fold change Tl+ flux (R275C) -0.0575 | log fold change Tl+ flux (R275C/beta1) -0.00956 | log fold change Tl+ flux (R275C/beta2Delta) -0.0417 | log fold change Tl+ flux (R275C/beta4) -0.0364 | log fold change Tl+ flux (R275C/Slo1WT/beta2) -0.0206
10500: cell count [7, 13]
1.1: normalised cell number [9, 15]
104% and 111%: viability [1]

CNCC[C@@H](Oc1ccccc1C)c1ccccc1
7910: cell count [7, 13]
-0.171: z-score [10, 18]
1.95: fold change [7, 12]
inactive: parasite load remaining [1] 70.5% | fluorescence ratio [2] 1.06 | inhibition [3] -0.4% | inhibition [4] -3.95% | fluorescence ratio [5] 0.98 | mean signal [6] 246 | fold change [7, 11] 0.908 | z-score [10, 17] -1.06 | log fold change Tl+ flux (F380Y) 0.0847 | log fold change Tl+ flux (F380Y/beta1) -0.000881 | log fold change Tl+ flux (F380Y/beta2Delta) 0.0334 | log fold change Tl+ flux (F380Y/beta4) 0.0851 | log fold change Tl+ flux [8] -0.0181 | log fold change Tl+ flux (R275C) -0.0128 | log fold change Tl+ flux (R275C/beta1) 0.0385 | log fold change Tl+ flux (R275C/beta4) 0.0404 | log fold change Tl+ flux (R275C/Slo1WT/beta2) -0.0597
66.2%: viability [1]
8710: cell count [7, 14]
active: log fold change Tl+ flux (R275C/beta2Delta) 0.125

C/C(=C\C(=O)OCCCCCCCCC(=O)O)C[C@@H]1OC[C@H](C[C@@H]2O[C@H]2[C@@H](C)[C@H](C)O)[C@@H](O)[C@H]1O
8160: cell count [7, 14]
inactive: parasite load remaining [1] 65% | fluorescence ratio [2] 1.04 | inhibition [3] -4.09% | inhibition [4] -5.05% | fluorescence ratio [5] 1.03 | mean signal [6] 235 | red/green cell ratio (normalised) [9] 1 | fold change [7, 11] 0.967 | z-score [10, 17] -3.53 | log fold change Tl+ flux (F380Y) 0.0421 | log fold change Tl+ flux (F380Y/beta1) -0.0188 | log fold change Tl+ flux (F380Y/beta2Delta) 0.0619 | log fold change Tl+ flux (F380Y/beta4) 0.0116 | log fold change Tl+ flux [8] 0.0402 | log fold change Tl+ flux (R275C) -0.0142 | log fold change Tl+ flux (R275C/beta1) -0.0156 | log fold change Tl+ flux (R275C/beta2Delta) -0.0137 | log fold change Tl+ flux (R275C/beta4) 0.0262 | log fold change Tl+ flux (R275C/Slo1WT/beta2) -0.00127
-3.7: z-score [10, 18]
1.08: normalised cell number [9, 15] | normalised cell number [9, 16]
0.766: fold change [7, 12]
116%: viability [1]
7890: cell count [7, 13]

O=C1CC[C@@H](C(=O)N2CSC[C@H]2C(=O)O)N1 ([pGlu]-[Thz]-OH)
-0.48: z-score [10, 18]
0.93: normalised cell number [9, 16]
0.97: normalised cell number [9, 15]
inactive: parasite load remaining [1] 123% | fluorescence ratio [2] 1 | inhibition [3] 5.94% | inhibition [4] 3.75% | fluorescence ratio [5] 0.96 | mean signal [6] 225 | red/green cell ratio (normalised) [9] 0.96 | z-score [10, 17] 0.585 | log fold change Tl+ flux (F380Y) -0.0365 | log fold change Tl+ flux (F380Y/beta1) 0.0192 | log fold change Tl+ flux (F380Y/beta2Delta) 0.00122 | log fold change Tl+ flux (F380Y/beta4) 0.0189 | log fold change Tl+ flux [8] -0.0423 | log fold change Tl+ flux (R275C) -0.0391 | log fold change Tl+ flux (R275C/beta1) -0.0174 | log fold change Tl+ flux (R275C/beta2Delta) -0.0226 | log fold change Tl+ flux (R275C/beta4) -0.00158 | log fold change Tl+ flux (R275C/Slo1WT/beta2) -0.0454
115%: viability [1]
